Bioassay records as filed in PubChem.
Hits are enriched below; roughly 3.6% of the tested compounds scored in any of these assays.
Anthrax LF prot – anthrax lethal factor protease inhibition. multiplex microsphere protease cleavage assay, LF. hit rate 0.12% among 360,000. P15917. AID 588501. inhibition, % at 10 µM
BoNT F protease – inhibitors of Botulinum neurotoxin F light chain protease. Multiplex microsphere protease cleavage assay, flow cytometry. inhibition, % at 10 µM. hit rate 0.22% among 360,000; in the data active means inhibition above about 35%, passing the limit was not always enough; inconclusive means no clear call, values can overlap the other calls
MazEF act – increases E. coli MazEF RNase cleavage of RNA. FAM/BHQ RNA-DNA oligo cleavage fluorescence, 5 h. activation, % at 20 µM. hit rate 0.32% among 350,000; in the data active means activation above about 50%
BoNT-A LC inh2 – blocks Botulinum neurotoxin A light chain protease; inhibition, % at 10 µM; AID 588499; multiplex microsphere protease substrate cleavage, flow cytometry; hit rate 0.17% among 360,000
Autofluor counter – flagged as autofluorescent in microsphere protease counterscreen | compound autofluorescence counterscreen, microsphere flow cytometry; active compounds read high | fluorescence intensity (no concentration beside the values) | hit rate 3.1% among 360,000; in the data active means fluorescence intensity above about 16000; inconclusive means no clear call, values can overlap the other calls
Large screens that a line does not name were inactive. Unless noted, no stated cut-off is given here; in the data, active means inhibition above about 30%; inconclusive means no clear call, values can overlap the other calls; inactive means below that.

COc1cc2c(cc1OC)C1Cc3ccc(OC)c(OC)c3C[N+]1([O-])CC2 (stereo not given)	none
O=S(=O)(c1ccc2oc3ccccc3c2c1)N1CCOCC1	Autofluor counter 16805
CC(C)OC(=O)CSc1nnc2c3ccccc3n(C)c2n1	none
COc1ccc(C)cc1N(CC(=O)N1CCCC1)S(C)(=O)=O	none
CCS(=O)(=O)n1nc(-c2ccc(Cl)cc2)nc1SC	Autofluor counter 22674
Cc1cc(C)c(S(=O)(=O)N2CCN=C2c2ccccc2)cc1C	Autofluor counter 22172
CCN(CCCNC(=O)c1c(C)cc(=O)oc1C)c1ccccc1	none
Cc1ccc(SCc2[nH]nc3c2C(c2ccc(C)o2)C(C#N)=C(N)O3)cc1 (stereo not given)	Autofluor counter 19530
COc1cc(C(=O)Oc2ccc3c(c2)OCC3=O)cc(OC)c1OC	BoNT F protease 44
C(=C\c1ccccc1)/C=N/n1cnnc1	Autofluor counter 24268
CCOC(=O)C1=C(COC(=O)COc2cccc(C)c2C)NC(=O)NC1C (stereo not given)	none
COc1cc(/C=C/C(=O)c2ccc3c(c2)OCCO3)cc(Br)c1OCC(=O)N(C)C	none
CSc1nc2ccccc2c(=O)n1-c1cccnc1	none
COC(=O)c1nnn(-c2nonc2N)c1CN1CCCC1	none
O=C(C1=NN[C@@H]2C(=O)N(c3cccc(C(F)(F)F)c3)C(=O)[C@H]12)c1ccc2ccccc2n1	MazEF act 96
O=C(O)CCN1C(=O)/C(=C/c2ccc(-c3nc4ccccc4s3)o2)SC1=S	none
Cc1ccc(-c2noc(CCCC(=O)NCC3CCCO3)n2)cc1 (stereo not given)	none
COC(=O)c1sccc1-c1ccc(C(=O)Nc2cccnc2)o1	Autofluor counter 21993
CCOc1nc(-c2ccccc2)ccc1-c1noc(-c2ccncc2)n1	none
Cc1cc(C)c(C#N)c(Oc2ccccc2)n1	none
O=c1[nH]c(O)c(/C=C2\C=Nc3ccc(OCc4ccccc4)cc32)c(=O)[nH]1	BoNT F protease inconclusive, MazEF act 847
O=C(O)c1ccccc1C(=O)N1CCN(c2cccc(Cl)c2)CC1	none
Cc1nc2ncnn2c(N2CCN(C(=O)Cc3cccs3)CC2)c1C	Autofluor counter 22223
COc1ccc2c(c1)CCCC21NC(=O)N(CC(=O)c2cc(F)ccc2F)C1=O (stereo not given)	none
CC(C)Sc1ncnc2c1oc1ccccc12	Autofluor counter 23211
CCOc1ccccc1N1CC(C(=O)NCCc2ccc(S(N)(=O)=O)cc2)CC1=O (stereo not given)	Autofluor counter 20308
CCOc1ccc(C2C(C#N)=C(N)Oc3cc(O)ccc32)cc1OCC (stereo not given)	none
O=C(O)c1cccc(-c2ccc(/C=c3/sc4nc5ccccc5n4c3=O)o2)c1	MazEF act 581
CCOc1ccc(CCNC(=O)Cn2c(=O)c3cccn3c3cccnc32)cc1	none
N=c1c2c(n(Cc3ccc(F)cc3)c3c1CCC3)CCCC2	none
O=C(NNc1c([N+](=O)[O-])cc(C(F)(F)F)cc1[N+](=O)[O-])c1ccco1	none
O=C(CCc1ccc(S(=O)(=O)NCCc2ccccc2)cc1)N1CCN(Cc2ccc3c(c2)OCO3)CC1	Autofluor counter 21187 (no result: MazEF act)
O=c1c2nnn(Cc3ccc(Cl)cc3)c2ncn1Cc1ccc(F)cc1	Autofluor counter 22862
NNc1nc(-c2ccccc2)nc(-c2ccccc2)c1Br	BoNT F protease inconclusive
S=c1[nH]nc(-c2ccccc2)n1C1C=CCCC1 (stereo not given)	Autofluor counter 16741
O=C(COc1ccc(S(=O)(=O)N2CCCC2)cc1Cl)NC1CCCC1	Autofluor counter 20890
NNS(=O)(=O)c1ccc(N2CCCC2=O)c([N+](=O)[O-])c1	MazEF act 227
COc1ccc(NC(=O)N(C)C[C@@H]2Oc3cc(Br)ccc3S(=O)(=O)N([C@H](C)CO)C[C@H]2C)cc1	none
O=C(Nc1cccn2ncnc12)c1ccc(Cl)cc1	BoNT-A LC inh2 inconclusive, Autofluor counter 23079
CCN(N=O)c1ccc(C=C2C=Cc3ccccc32)cc1	none
O=C(c1ccc2c(c1)OCCO2)N1CCN(c2ccccn2)CC1	Autofluor counter 17835
Cc1ccc(N=Cc2ccc(O)cc2O)cc1F	MazEF act 194, BoNT-A LC inh2 inconclusive, Autofluor counter 21566
O=C(Nc1ccc(-c2nc3ccccc3o2)cc1)C1CCCO1 (stereo not given)	Autofluor counter 19183
CCN(CC)C(=O)c1cc(-c2ccc(Br)cc2)on1	Autofluor counter 23321
CC(C)CN(C(=O)c1cc(Cl)nc2ccccc12)C1CCS(=O)(=O)C1 (stereo not given)	none (no result: Anthrax LF prot, BoNT F protease, BoNT-A LC inh2, Autofluor counter)
Cc1ccc(S(=O)(=O)Nc2nsc(N)n2)cc1	Autofluor counter 17173
CC1CC(=O)N(CC(=O)NCc2ccc3c(c2)OCO3)c2ccccc2S1 (stereo not given)	none
O=C(c1c(F)cccc1F)N1CCCC(c2nc(-c3ccc(Cl)cc3)no2)C1 (stereo not given)	BoNT F protease inconclusive
COC(=O)c1c(NC(=O)Cc2cccs2)sc(C)c1C	Autofluor counter 21860
O=C(Nc1ccccc1)N1CCSc2cc(Cl)ccc21	Autofluor counter 20918
C[C@H](CO)N1C[C@H](C)[C@@H](CN(C)C(=O)Nc2ccc3c(c2)OCO3)Oc2ccc(NC(=O)Cn3cnnn3)cc2C1=O	none
Cc1nc(C)n(CC(C)C(=O)N2CCN(S(=O)(=O)c3ccccc3)CC2)n1 (stereo not given)	none
CCOc1cc(C2C(C(=O)N3CCCCC3)=C(C)NC3=C2C(=O)CC(C)(C)C3)ccc1O (stereo not given)	Autofluor counter 23188
O=C(Nc1ccc2oc(-c3ccccc3)nc2c1)c1ccc2c(c1)OCCO2	Autofluor counter 22968
N#Cc1nc(Cc2cccc3ccccc23)oc1NCc1ccco1	Autofluor counter 22710
Fc1cc2[nH]c(=S)[nH]c2c(Br)c1N1CCSCC1	none
O=C(CC12CC3CC(CC(C3)C1)C2)NCc1ccccc1	none
Cc1ccc(-n2c([S-])c(C(=O)Nc3ccc(OC(F)F)cc3)[n+]3ccc(C(=O)NCCO)cc23)cc1C	BoNT-A LC inh2 50.9
Cn1c(CS(=O)Cc2c(Cl)cccc2Cl)nnc1SCc1c(Cl)cccc1Cl (stereo not given)	Autofluor counter 16613
Cn1c(SCC(=O)NC2CCCC2)nnc1C(F)(F)F	Anthrax LF prot inconclusive
CC1(C)NC(=O)N(CCOCCSc2ccccc2)C1=O	Autofluor counter 24307
Cn1ccnc1SCC(=O)Nc1cccc2ccccc12	Autofluor counter 19695
Cc1noc(NS(=O)(=O)c2ccc(NC(=O)CSc3nc4c(cc3C#N)CCCCC4)cc2)c1C	Autofluor counter 24886
CCCCn1c(SCC(N)=O)nnc1-c1ccco1	Autofluor counter 22326
Cc1ccc(C)c(NC(=O)CCC(=O)N/N=C/c2ccc[nH]2)c1	Autofluor counter 21086
Cc1cc(C)cc(NC(=O)c2cccn2-c2ncc(C(F)(F)F)cc2Cl)c1	BoNT-A LC inh2 inconclusive, Autofluor counter 25062
CCOC(=O)[C@]12CCC=C1N(Cc1cccc3ccccc13)C(=O)[C@H](CC(=O)N1CCN(C(=O)C3CC3)CC1)C2	none (no result: MazEF act)
Cc1ccc(NC(=O)CC2SCCNC2=O)cc1Cl (stereo not given)	BoNT-A LC inh2 inconclusive, Autofluor counter 23686
Nn1c(SCC(=O)Nc2ccc(N3CCOCC3)cc2)nnc1-c1ccccc1F	none
CN1CC=C2C(C#N)=C(N)C(C#N)(C#N)[C@H](c3ccoc3)[C@H]2C1	none
